hNpr1 antagonist – antagonists of human natriuretic peptide receptor Npr1. HEK293 hNpr1 GloSensor cGMP, ANP-stimulated luminescence. 76,000 compounds, 1.6% hits. Potency, µM (series often up to 46.3 µM), for inactives: top-dose activity change, negative = inhibition, usual class: inhibitors. P16066; note: % is set by controls: 0 for no effect and ±100 for the full control effect; nearly all actives have a fitted effect of over 60% in size
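HEK293 cells stably expressing human Npr1 and cGMP GloSensor pGS-40F, loaded 2 h with 2% GloSensor reagent, given compound 30 min at room temperature. Luminescence read before and 20 min after 0.1 nM hNppA.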
GPT2 inh – inhibitors of human GPT2 alanine aminotransferase; Q8TD30; Recombinant GPT2, coupled pyruvate oxidase/HRP Amplex Red fluorescence; Potency, µM (titrated, usually from 57.7 µM), for the others: at the top dose activity change, negative = inhibition, actives largely listed as inhibitors; 100,000 compounds, 0.25% hits; AID 1671188; active = well fitted inhibition curve with a large enough effect; inconclusive = small, poorly fitted or top-dose-only effect; note: % is set by controls: 0 for no effect and ±100 for the full control effect; nearly all actives have a fitted effect of over 60% in size
Target sequence (Q8TD30 whole entry, looked up): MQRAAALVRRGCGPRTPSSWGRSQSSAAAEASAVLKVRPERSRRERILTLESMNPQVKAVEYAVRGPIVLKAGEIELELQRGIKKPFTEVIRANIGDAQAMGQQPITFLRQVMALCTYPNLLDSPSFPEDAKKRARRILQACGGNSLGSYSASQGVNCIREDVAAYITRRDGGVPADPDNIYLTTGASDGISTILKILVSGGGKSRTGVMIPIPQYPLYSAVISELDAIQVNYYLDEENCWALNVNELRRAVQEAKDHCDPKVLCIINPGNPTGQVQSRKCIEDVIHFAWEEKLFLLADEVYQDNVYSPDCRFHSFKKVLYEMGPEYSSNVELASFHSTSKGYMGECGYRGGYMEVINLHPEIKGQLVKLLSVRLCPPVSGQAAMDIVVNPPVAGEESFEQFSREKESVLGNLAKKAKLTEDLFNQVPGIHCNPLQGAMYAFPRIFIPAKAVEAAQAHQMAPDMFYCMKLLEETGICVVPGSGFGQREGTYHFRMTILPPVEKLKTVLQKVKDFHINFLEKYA
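Recombinant GPT2 (10ng/uL) with 250uM a-KG and 2mM L-alanine, 30 min at room temperature, in HEPES pH 7.5 buffer. Pyruvate detected by pyruvate oxidase/HRP/Amplex Red fluorescence after 30 min in the dark; AOA (50uM) as positive control.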
Npr1 antag conf – confirmation of human Npr1 natriuretic peptide receptor antagonists; shares compounds with hNpr1 antagonist; HEK293 hNpr1 cGMP GloSensor luminescence, ANP-stimulated; Potency, µM (doses to about 57.6 µM), inactives show top-dose activity change, negative = inhibition, actives largely listed as inhibitors; 1,400 compounds, 76% hits; AID 1347044; note: nearly all actives have a fitted effect of over 70% in size
NPR2 antag – hNpr2 antagonism, selectivity versus Npr1; shares compounds with hNpr1 antagonist; HEK293 hNpr2 GloSensor cGMP luminescence, CNP-stimulated; Potency, µM (top dose mostly 57.6 µM), inactives show top-dose activity change, negative = inhibition, hits mostly inhibitors; 1,400 compounds, 67% hits; AID 1347046; note: nearly all actives have a fitted effect of over 70% in size
FLuc inh counter – inhibits firefly luciferase, false Npr1 antagonist flag; 1,400 compounds, 0.7% hits; Potency, µM (doses to about 57.6 µM), without a hit: at the top dose activity change, negative = inhibition, actives largely listed as inhibitors; purified FLuc enzyme, luminescence, Km substrate; shares compounds with hNpr1 antagonist; active = well fitted inhibition curve with a large enough effect; inconclusive = small, poorly fitted or top-dose-only effect; note: 0% is about no effect
GloSensor cGMP – counter-screen for Npr1 antagonists: GloSensor control cell line | shares compounds with hNpr1 antagonist | 1,400 compounds, 69% hits | Potency, µM (titrated, usually from 57.6 µM), for inactives: at the top dose activity change, negative = inhibition, hits mostly inhibitors | AID 1347051 | HEK293 GloSensor cGMP, SNP-stimulated, luminescence; note: % is set by controls: 0 for no effect and ±100 for the full control effect; nearly all actives have a fitted effect of over 70% in size
* = called active by the depositor; i = inactive; ? = inconclusive; . = no result shown; [ ] = remark or other dose. Only a selection was taken, and hits are over-represented in it overall. Unless noted, calls come from the whole dose curve. Potency is the fitted concentration of half-maximal effect.

SMILES	hNpr1 antagonist	GPT2 inh	Npr1 antag conf	NPR2 antag	FLuc inh counter	GloSensor cGMP
C[C@]1(CO)C2CC[C@H]3OC(=O)C[C@H]3[C@]2(C)CC[C@H]1OC(=O)Nc1ccccc1 (stereo partly drawn)	-6%[70.6 µM]	-23%[88.5 µM]	.	.	.	.
COc1ccc(S(=O)(=O)N2CCc3c(C(=O)NCCN(C)C)cccc32)cc1	-17%	3%	.	.	.	.
O=[S+]([O-])(c1cccs1)N1CCC2(CC(c3cccc(C(F)(F)F)c3)=NO2)C1 (stereo not drawn)	.	i	.	.	.	.
O=C(CCC1CCCN(S(=O)(=O)c2ccccc2)C1)N1CCN(c2ccccn2)CC1 (stereo not drawn)	?	i	?	?	3%	?
O=C(c1ccc(F)cc1)N1CC(Oc2ccc(-c3nc(-c4ccccc4)no3)cc2)C1	-11%	i	.	.	.	.
COc1ccccc1CN1CCCn2nc(C)c(-c3ccccc3C(N)=O)c21	14µM*	-13%[88.5 µM]	13µM*	31µM*	1%[86.2 µM]	9.9µM*
COc1ccc(NC(=O)C2CCN(c3cc(C(F)(F)F)ncn3)CC2)cc1Cl	?	i	.	.	.	.
C#CCNC[C@@H]1C=C(C)[C@H](Cc2nnc(-c3ccccc3F)o2)C[C@H]1C(C)C	-2%[70.6 µM]	0%[88.5 µM]	.	.	.	.
O=C(NCC(F)F)C1CCCN1Cc1ccc(-c2cncnc2)cc1 (stereo not drawn)	.	2%	.	.	.	.
Cc1ccc2nc3n(c2c1)[C@@H](CNCc1ccccc1)COC3	?	i	.	.	.	.
COc1ccc(CNC(=O)c2ccc(Cn3ccn4nc5c(c4c3=O)CCCC5)cc2)cc1OC	11µM*	i	27µM*	24µM*	0%	24µM*
CC1=C(C(=O)OC(C)C)C(c2ccccc2Cl)N2C(CC(=O)NCC3CC3)=CSC2=N1 (stereo not drawn)	11µM*	-7%	?	22µM*	6%	?
CC(CCc1ccco1)NC(=O)CN1CCCc2nc(-c3ccccc3)ncc2C1=O (stereo not drawn)	?	i	?	?	2%	?
CNC(=O)c1nc2cccnc2n(-c2ccc(OC)cc2)c1=O	.	0%[88.5 µM]	.	.	.	.
O=C1COc2ccc(Nc3ccc(Cl)cc3)nc2CN1Cc1nc2ccccc2s1	?	-13%[88.5 µM]	?	?	-3%[86.2 µM]	?
CN(Cc1ccc(F)cc1)Cc1cn(-c2ccccc2)nn1	-9%	-28%	.	.	.	.
CNC(=O)c1cccc(NC(=O)c2nc(C(O)c3ccccc3F)oc2C)c1 (stereo not drawn)	35µM*	-2%[88.5 µM]	31µM*	31µM*	2%[86.2 µM]	31µM*
CNC(=O)c1cccc(-c2cnc3[nH]cc(CC(=O)NCC(C)C)c3c2)c1	1%[70.6 µM]	-6%[88.5 µM]	.	.	.	.
Cc1ccc(C(=O)N2[C@@H]3CC[C@H]2CC(NC(=O)c2ccncc2)C3)cc1F (stereo partly drawn)	2%	i	.	.	.	.
COc1ccc(NC(=O)c2ccc3c(c2)N(S(=O)(=O)c2ccccc2)CC3)cc1	10µM*	i	24µM*	24µM*	-14%	22µM*
COc1cc(NC(=O)c2ccc(N3CC4CC(C3)[C@H]3CCCC(=O)N3C4)nc2)cc(OC)c1 (stereo partly drawn)	-1%	i	.	.	.	.
O=C(c1ccc(F)cc1)N1CCCC(n2cc(-c3nc(-c4ccccc4)no3)nn2)C1 (stereo not drawn)	?	2%	24µM*	24µM*	?	24µM*
O=C(OCc1ccccc1)N1CCC2(CC1)C(=O)NN=C2c1cccnc1	?	i	19µM*	22µM*	1%	17µM*
Cc1ccc(OCC(=O)N2CC(C(=O)NCCc3ccncc3)C3(CCOCC3)C2)cc1 (stereo not drawn)	-4%	i	.	.	.	.
O=C(c1ccc(F)c(Cl)c1)N1CCC(Cc2nc(-c3cnccn3)no2)CC1	?	i	22µM*	?	0%	19µM*
SMILES	hNpr1 antagonist	GPT2 inh	Npr1 antag conf	NPR2 antag	FLuc inh counter	GloSensor cGMP
Cc1oc2ccn(Cc3cccc(F)c3)c(=O)c2c1C(=O)NC(C)c1ccccn1 (stereo not drawn)	-3%	2%	.	.	.	.
Cc1nn(-c2ccccc2)c(C)c1CC(=O)NC1CCCN(Cc2ccccc2F)C1 (stereo not drawn)	2%	i	.	.	.	.
COc1ccc(-c2ccccc2C=O)cc1	.	-9%[88.5 µM]	.	.	.	.
COc1ccccc1C(=O)NC1CCN(c2cc(C(F)(F)F)nc(C)n2)CC1	?	3%	?	-29%	3%	?
COC(=O)c1cccc(NC(=S)N[C@H]2CO[C@H]3[C@@H]2OC[C@H]3OC(=O)Nc2cccc(C(F)(F)F)c2)c1	?	2%	27µM*	22µM*	-5%	22µM*
COc1ccc(CN2C[C@H]3CN(Cc4ccc(C)cc4)CCN3C2=O)cc1	18µM*	-4%[88.5 µM]	18µM*	22µM*	-8%[86.2 µM]	20µM*
CCc1cnc(N2CCC(Oc3cnc4c(ccn4CCN[S+](C)(=O)[O-])c3)CC2)nc1	6.3µM*	2%	6.9µM*	9.7µM*	2%	6.9µM*
COc1ccc(CN2C=C(C(=O)OCc3nc(-c4cccc(OC)c4)no3)C(C)=NS2(=O)=O)cc1	?	i	?	-23%	-14%	?
CC1=C(C(=O)OC(C)C)C(c2ccccc2C)N2C(CC(=O)NCC3CC3)=CSC2=N1 (stereo not drawn)	?	-6%	?	?	-1%	?
COc1cc(F)ccc1-c1cn(C)c(=O)n2cc(CN3CCOCC3)nc12	3%[70.6 µM]	0%[88.5 µM]	.	.	.	.
Cc1ccc(-c2ccc(O)cn2)c2cccnc12	?	?	?	?	-3%	?
Cc1ccc(CN2CCCC(CNC(=O)NC(C)C)C2)cc1C (stereo not drawn)	6%	1%	.	.	.	.
O=C(c1ccccc1)N1CCC(c2nc(C3CCOCC3)no2)C1 (stereo not drawn)	0%	-3%	.	.	.	.
O=C(Nc1cccc(C(F)(F)F)c1)O[C@@H]1CO[C@H]2[C@@H]1OC[C@@H]2NC(=S)Nc1ccc(Cl)cc1	-26%	0%	.	.	.	.
O=C1N(c2cccc(F)c2)C(c2ccccc2)C12CCN(Cc1cccc(F)c1O)CC2 (stereo not drawn)	.	-1%	.	.	.	.
Fc1ccccc1CN1CCNc2cnc(Nc3ccccc3)cc2C1	?	-84%[88.5 µM]	.	.	.	.
CCCN1C(=O)Cc2ccccc2C1C(=O)NCc1cc(OC)ccc1OC (stereo not drawn)	-26%	i	?	?	3%	-11%
Cc1nn2c(c1-c1ccccc1Oc1ccccc1)N(Cc1cccc(O)c1)CCC2	2.5µM*	-13%[88.5 µM]	11µM*	25µM*	0%[86.2 µM]	11µM*
CCN1c2cc(C(=O)Nc3ccc(OC)cc3C)ccc2C(=O)N2CCCCCC21 (stereo not drawn)	-6%	i	.	.	.	.
O=C(NCc1cccc(C(F)(F)F)c1)c1cc(-c2cc(Cl)cc(Cl)c2)c2nncn2n1	.	i	.	.	.	.
COc1cccc(CC(=O)N2CCC3(CC2)CC(Cc2nc(-c4ccncc4)no2)CCO3)c1 (stereo not drawn)	?	-2%	.	.	.	.

Compound activity as filed in PubChem.
